Compounds with a hit are over-represented: about 2.8% of the library has one in this group of screens.
WRN helicase inh = inhibitors of human WRN helicase. Potency, µM (series often up to 114 µM), without a hit: at the highest dose activity change, negative = inhibition, usual class: inhibitors. 0.46% of 360,000 active. WRN helicase unwinding, fluorescent forked duplex, kinetic. Q14191; note: potency is the fitted concentration of half-maximal effect; % is set by controls: 0 for no effect and ±100 for the full control effect; nearly all actives have a fitted effect of over 55% in size
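Screening of the MLSMR collection measured strand separation of a quenched forked DNA duplex (100 nM) by 20 nM WRN with 2 mM ATP, all final. Compounds were preincubated with enzyme 15 min at room temperature.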
Pol kappa inh = blocks human DNA polymerase kappa activity. purified Pol kappa, fluorescent DNA synthesis assay, 10 min. Potency, µM (series often up to 107 µM), for inactives: at the top dose activity, negative = inhibition, usual class: inhibitors. 0.53% of 400,000 active. AID 588579; note: potency is the fitted concentration of half-maximal effect; % is set by controls: 0 for no effect and ±100 for the full control effect
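Kinetic fluorescence screen: compound preincubated 15 min RT with 10 nM enzyme; 50 nM substrate (final) initiates; reads at 0/10 min.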
Pol iota inh = inhibitors of human DNA polymerase iota; Q9UNA4; Pol iota fluorescent replication assay, 10 min; Potency, µM (highest dose often 115 µM), for inactives: top-dose activity, negative = inhibition, hits mostly inhibitors; 1% of 390,000 active; AID 588590; note: potency is the fitted concentration of half-maximal effect
Target sequence (Q9UNA4 whole entry, looked up): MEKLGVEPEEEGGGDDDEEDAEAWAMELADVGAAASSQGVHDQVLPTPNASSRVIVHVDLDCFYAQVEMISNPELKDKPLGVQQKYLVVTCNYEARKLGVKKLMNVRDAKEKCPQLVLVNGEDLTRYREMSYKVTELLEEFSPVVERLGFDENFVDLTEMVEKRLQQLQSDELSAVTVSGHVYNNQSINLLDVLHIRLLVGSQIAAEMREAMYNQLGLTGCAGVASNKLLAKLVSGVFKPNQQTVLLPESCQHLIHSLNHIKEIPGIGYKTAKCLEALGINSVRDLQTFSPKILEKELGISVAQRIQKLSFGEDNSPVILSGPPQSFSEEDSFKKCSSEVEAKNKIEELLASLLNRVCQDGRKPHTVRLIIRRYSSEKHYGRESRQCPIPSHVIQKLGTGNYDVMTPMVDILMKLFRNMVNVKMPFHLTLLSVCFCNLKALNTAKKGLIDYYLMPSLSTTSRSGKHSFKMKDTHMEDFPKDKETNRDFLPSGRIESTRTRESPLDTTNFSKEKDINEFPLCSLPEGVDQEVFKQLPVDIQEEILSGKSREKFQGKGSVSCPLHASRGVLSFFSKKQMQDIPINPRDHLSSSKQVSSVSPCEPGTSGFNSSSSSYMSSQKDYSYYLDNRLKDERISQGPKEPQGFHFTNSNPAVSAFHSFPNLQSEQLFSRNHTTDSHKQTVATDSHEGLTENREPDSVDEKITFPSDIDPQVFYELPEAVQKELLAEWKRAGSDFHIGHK
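Fluorescent replication assay read twice, at 0 min and 10 min after adding 50 nM (final) substrate. Enzyme (10 nM) and compounds were first incubated 15 min at room temperature; enzyme-free buffer wells were negative controls.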
Pol eta inh = inhibitors of human DNA polymerase eta. Potency, µM (top dose mostly 114 µM), for inactives: at the highest dose activity change, negative = inhibition, hits mostly inhibitors. Q9Y253. recombinant Pol eta, fluorescent DNA replication assay. AID 588591. 1.2% of 390,000 active; note: potency is the fitted concentration of half-maximal effect; % is set by controls: 0 for no effect and ±100 for the full control effect
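Pol eta (10 nM) was preincubated with compounds for 15 min at room temperature, after which fluorescent replication substrate (50 nM final) was added to start the reaction. Fluorescence was read kinetically at 0 and 10 min.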
Pol beta inh = inhibitors of human DNA polymerase beta; 1.3% of 340,000 active; P06746; Potency, µM (series often up to 114 µM), without a hit: at the highest dose activity change, negative = inhibition, hits mostly inhibitors; AID 485314; Pol beta primer extension/strand displacement, fluorescence kinetic; note: potency is the fitted concentration of half-maximal effect; % is set by controls: 0 for no effect and ±100 for the full control effect
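Preincubation: enzyme (10 nM) with compound, 15 min, RT. Reaction: substrate added to 50 nM final. Reads: 0 and 10 min. Analysis: normalized, Hill fit.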
PI5P4Ka inh = PI5P4K alpha (human) kinase inhibition | 1.2% of 330,000 active | P48426 | AID 652105 | PI5P4Kalpha enzyme, ADP-Glo luminescence, 60 min; active compounds read low | max response, %; active = max response of -50% or lower; inconclusive = between -30% and -50%; inactive = -30% or higher; note: value at the top dose of about 77 µM; % is set by controls: 0 for no effect and ±100 for the full control effect
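Luminescence from ADP-Glo served as readout of PI5P4Kalpha activity in a qHTS format. Reaction: enzyme, substrate, compound, ATP at 5 microM final, 60 min at RT.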
Numbers without * were called inactive; ? = inconclusive; . = no result shown; ! = not confirmed by another sample; [ ] = dose if it differs, or a comment. Unless noted, calls come from the whole dose curve; as a rule, active = well fitted curve in the direction sought with a large enough effect; inconclusive = small, poorly fitted or top-dose-only effect, or another doubt; inactive = no such curve, though single readings can be large; an effect the other way counts as inactive or inconclusive.

SMILES	WRN helicase inh	Pol kappa inh	Pol iota inh	Pol eta inh	Pol beta inh	PI5P4Ka inh
Cc1ccc(Cl)cc1N1CCN(c2nc3ccc(C(=O)c4ccccc4)cc3n3cnnc23)CC1	.	2%	13%	6%	7%	.
Cc1ccc(/C=C2\C(=N)N3N=C(CC(=O)N4CCOCC4)SC3=NC2=O)o1	-34%	?	?	28µM*	?	-22
COc1ccccc1OCC(=O)N/N=C/C=C/c1ccc([N+](=O)[O-])o1	-24%	?	79µM*	?	32µM*	2
CCOc1ccc(C(=O)c2cccs2)cc1	-18%	-9%	?	-1%	-2%	2
CCn1cc(C(=O)Nc2cccc(Cl)c2)c2cc(OC)c(OC)cc2c1=O	.	-4%	35%	-9%	20%	.
CCc1ccccc1NC(=O)CN(Cc1ccccc1)S(=O)(=O)c1ccc(Br)cc1	.	-5%	-5%	1%	21%	.
Cc1cccc(OC(=O)Nc2ccc(C(=O)O)c(O)c2)c1	-2%	.	.	-9%	.	-54*
O=c1c(S(=O)(=O)c2ccc(Cl)cc2)cn(Cc2ccccc2)c2ccc(F)cc12	6%	0%	56%	-10%	-18%	-4
O=C(NC(=S)Nc1cccc(S(=O)(=O)NC2=NCCC2)c1)c1cc(-c2ccco2)nc2ccccc12	?	?	28µM*	?	40µM*	-50*
O=C(COC(=O)c1ccccc1NCCO)Nc1cccc(S(=O)(=O)NC2=NCCCCC2)c1	-8%[11.6 µM]	?	40µM*	?	.	-18
O=C(CC(=O)c1cc(Cl)ccc1O)c1ccccc1	-14%	-2%	12%	-11%	-11%	.
O=C1/C(=C/c2ccc(O)c(O)c2)Oc2ccccc21	.	13µM*	.	.	.	.
CC1=C(c2ccc(NN=C(C#N)C#N)cc2)NNC(=O)C1	.	5%[19.4 µM]	.	.	.	.
Cc1ccc(OCC(=O)OCc2cc(=O)n3nc(-c4cccs4)sc3n2)cc1C	.	-38%	?	-19%	?	.
CNC(=O)c1nnsc1S(=O)(=O)c1ccc(Cl)cc1	7.9µM*	-11%	?	4%	1%	-2
CC(C)(C)N1NC2(CCCCC2)NC1=S	-17%	4%	27%	-1%	9%	-58*
COc1cccc(C(=O)Nc2ccc3nc(SCCOc4ccccc4)sc3c2)c1	.	-5%	8%	-3%	?	.
CNc1ccc(Br)cc(C(=O)/C=C/c2cccc(Cl)c2Cl)c1=O	-9%[11.6 µM]	45µM*	6.3µM*	45µM*	14µM*	-28
Cc1nn(CCC(=O)O)c2nc(-c3cccnc3)cc(C(F)(F)F)c12	-12%	4%	-10%	-9%	-1%	5
Cc1ccc(CNC(=O)c2sc3nc(-c4ccc(F)cc4)ccc3c2N)cc1	.	?	59%	-13%	4%	.
C/C(=C1/C=Nc2ccccc21)c1ccc(N(C)C)cc1	.	-8%	3%	.	.	.
N#C/C(=C\c1cccc(O)c1)C(=O)Nc1ccc2c(c1)OCCO2	?	0%	79µM*	-5%	-6%	-11
Cc1ccc(CCNC(=O)c2sc3nc4n(c(=O)c3c2C)CCCC4)cc1	.	-15%	16%	-9%	-14%	.
S=c1[nH]nc(-c2cc(-c3ccccc3)n[nH]2)n1/N=C/C=C/c1ccccc1	3%	4%	10%	43%	?	-25
O=S(=O)(NCC(c1ccco1)S(=O)(=O)c1cccs1)c1ccc(F)c(C(F)(F)F)c1 (centres undefined)	.	-5%[60.1 µM]	7%	-19%	1%	.
SMILES	WRN helicase inh	Pol kappa inh	Pol iota inh	Pol eta inh	Pol beta inh	PI5P4Ka inh
CCOc1ccc(C2C(C#N)=C(N)SC(N)=C2C#N)cc1OCC	-11%	-15%	5%	-6%	24%	-51*
O=C(Cn1ncc2c3ccccc3n(Cc3cccc(Cl)c3)c2c1=O)NCc1cccs1	.	-27%	?	-17%	25µM*	.
O=C(CCCn1c(=O)c2cccn2c2ccccc21)Nc1cccc(Cl)c1	.	-26%	0%	.	45µM*	.
CC1(C)C(=O)Nc2ccccc2N1C(=O)CSc1nnc2ccccn12	-10%[57.1 µM]	?	?	?	32µM*	-19
CCN(CC)C1=N/C(=C\c2ccco2)C(=O)N1c1ccccc1	-13%[57.1 µM]	-12%	-26%	-4%	-10%	7
O=C(CN1C(=O)COc2ccc(S(=O)(=O)N3CCOCC3)cc21)NCc1ccc(F)cc1	.	-6%	28%	-30%	?	.
CCN(CCCNC(=O)c1nn(-c2ccc(OC)c(Cl)c2)c(=O)c2c1c1ccccc1n2C)c1cccc(C)c1	.	-10%	-6%	-3%	-1%	.
O=C(c1cc(-c2ccc(Br)cc2)nc2ccccc12)N1CCC1	-32%	-9%	33%	0%	.	-5
Cc1nn2c(=S)[nH]nc2[nH]c1=O	?	3%	23%	-13%	0%	-53*
CCOC(=O)c1sc(N2C(=O)C(O)=C(C(=O)c3ccc(C)o3)C2c2cccc([N+](=O)[O-])c2)nc1C (centres undefined)	-3%	-1%	36%	-8%	-11%	-51*
CCOC(=O)c1cc2c(=O)n3cccc(C)c3nc2n(C)c1=N	.	.	.	.	79µM*	.
Cc1ccc(C(=O)Nc2ccc(O)c(C(=O)O)c2)o1	-3%[11.6 µM]	-31%	9%	14µM*	?	-22
O=C(OCC(=O)N1CCCCC1)c1cc2ccccc2cc1O	-4%	-10%	8%	-14%	3%	2
CCOC(=O)c1c(C)c(C(=O)NCc2ccco2)c(C)n1Cc1ccccc1	-16%[57.1 µM]	-36%	?	?	40µM*	.
N=C1C(c2nc3ccccc3s2)=C(O)CN1NC(=O)c1ccco1	-14%	-35%	?	-4%	25µM*	-2
COc1cc(/C=C(\C#N)C(=O)N2CCOCC2)cc(Br)c1O	-3%	-7%	5%	-18%	0%	-61*
O=C1NC2c3c(I)sc(I)c3C(=O)C2O1 (centres undefined)	-10%	-25%	-4%	4%	.	-4
Cc1cc(Nc2ccc(O)cc2)ccc1N	.	-26%	20µM*	.	.	.
CCOc1ccc(C2C(=O)N(C3CCCCC3)CC(=O)N2C2CCCC2)cc1OC (centres undefined)	.	-13%[60.1 µM]	-3%	-8%	8%	.
Cc1cccc(N(C)S(=O)(=O)c2ccc3c(c2)C(C)(C)C(=O)N3C)c1	-22%	?	?	?	22µM*	-19
O=C1NC(=S)/C(=C\c2ccc(-c3ccccc3Cl)o2)S1	50µM*	?	?	16µM*	40µM*	-69*
Cc1cc(-c2csc(NC(=O)c3ccc(=O)[nH]c3)n2)c(C)n1Cc1ccccc1	-1%	-7%	3%	-14%	20µM*	-23
CC(NC(=S)NC(=O)c1ccccc1Br)c1ccccc1 (centres undefined)	-7%	-5%	-20%	-17%	3%	-56*
COc1cc2nc(Cl)nc(NC3CCN(Cc4ccccc4)CC3)c2cc1OC	.	0%	11%	.	.	.
CCOC(=O)/C=C1\SCC(=O)N1Cc1nnc(-c2ccccc2Br)o1	-18%	-7%	?	?	22µM*	?
CCn1ncc(/C=C2/SC(=S)NC2=O)c1C	1%	-6%	-8%	-17%	6%	-66*

Compound activity as filed in PubChem BioAssay.
